What all share (test): peptide microarray binding signal (635 nm), min-max normalized on array (fraction of array maximum); higher = stronger binding
Holding throughout (conditions): peptide region: H3 11-23

The target of assay [1] is T1, HaloTag-ATRX ADD domain (163-292).
T1 chain: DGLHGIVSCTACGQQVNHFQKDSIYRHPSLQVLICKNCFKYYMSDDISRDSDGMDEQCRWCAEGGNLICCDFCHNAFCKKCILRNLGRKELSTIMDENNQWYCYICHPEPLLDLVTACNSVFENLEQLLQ
A digest of the protocol: (§1)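 Binding signal is the mean intensity of triplicate spots, min-max scaled within each library. Histone 13-mer peptide–cellulose conjugates were spotted in triplicate on nitrocellulose with a Cy3 tracer and blocked overnight at 4°C. Probing lasted 1 h at 4°C, either with biotin-labelled HaloTag reader fusions (10 nM to 1 μM) and streptavidin-Alexa Fluor 647 or with rabbit histone antibodies (1:10,000 to 1:2,000) and anti-rabbit Alexa 647. An Axon GenePix 4000B read signal at 635 nm and misprints at 532 nm.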

The target of assay [2] is HaloTag-ING2 PHD (mouse Ing2 200-280). A digest of the protocol:
as §1

In assay [3] the target is anti-H3K4me3 antibody ab8580. A digest of the protocol:
as §1

Assay [4] has as its target anti-H3K9me3 antibody ab8898. The gist of the method: as §1
The mark [5] stands for this setting: peptide modifications: H3K14ac H3R17me2s, binder concentration: 1:2,000 dilution.
The mark [6] stands for this setting: peptide modifications: H3K14ac H3R17me2s, binder concentration: 1:10,000 dilution.
Setting [7] is: peptide modifications: H3K14ac H3K18me2, binder concentration: 1:2,000 dilution.
Setting [8] is: peptide modifications: H3K14ac H3K18me2, binder concentration: 1:10,000 dilution.
[9] abbreviates: peptide modifications: H3K14ac H3K18me1, binder concentration: 1:2,000 dilution.
The mark [10] stands for this setting: peptide modifications: H3K14ac H3K18me1, binder concentration: 1:10,000 dilution.
Where [11] appears, read: peptide modifications: H3K14me1, binder concentration: 1:2,000 dilution.
[12] abbreviates: peptide modifications: H3K14me1, binder concentration: 1:10,000 dilution.
The mark [13] stands for this setting: peptide modifications: H3K14ac H3R17cit, binder concentration: 1:2,000 dilution.
Where [14] appears, read: peptide modifications: H3K14ac H3R17cit, binder concentration: 1:10,000 dilution.
Where [15] appears, read: peptide modifications: H3K14ac H3R17me1, binder concentration: 1:2,000 dilution.
The mark [16] stands for this setting: peptide modifications: H3K14ac H3R17me1, binder concentration: 1:10,000 dilution.
Setting [17] is: peptide modifications: H3K14ac, binder concentration: 1:2,000 dilution.
The mark [18] stands for this setting: peptide modifications: H3K14ac, binder concentration: 1:10,000 dilution.
Where [19] appears, read: peptide modifications: H3K14ac H3K18me3, binder concentration: 1:2,000 dilution.
The mark [20] stands for this setting: peptide modifications: H3K14ac H3K18me3, binder concentration: 1:10,000 dilution.
The mark [21] stands for this setting: peptide modifications: H3K14me1 H3R17me2a, binder concentration: 1:2,000 dilution.
Where [22] appears, read: peptide modifications: H3K14me1 H3R17me2a, binder concentration: 1:10,000 dilution.
[23] abbreviates: peptide modifications: H3K14me1 H3K18me2, binder concentration: 1:2,000 dilution.
[24] abbreviates: peptide modifications: H3K14me1 H3K18me2, binder concentration: 1:10,000 dilution.

± gives the standard deviation.

This note sets out measurements from the supplement of paper PMC4022240.

B1: H3 11-23 T G G Kac A P Rme2s K Q L A T K (peptide)
chain: TGGKAPRKQLATK
With B1, the “peptide microarray binding signal” value turned out to be 0.00621 ± 0.00011 in assay [1] (peptide modifications: H3K14ac H3R17me2s, binder concentration: 50 nM); 0.0112 ± 0.00066 in assay [1] (peptide modifications: H3K14ac H3R17me2s, binder concentration: 500 nM); 0.0167 ± 0.00051 in assay [2] (peptide modifications: H3K14ac H3R17me2s, binder concentration: 10 nM); 0.02487 ± 0.00023 in assay [2] (peptide modifications: H3K14ac H3R17me2s, binder concentration: 100 nM); 0.00702 ± 0.00068 in assay [3] (setting [5]); 0.00628 ± 0.00011 in assay [3] (setting [6]). The “peptide microarray binding signal” value in assay [4] (setting [5]) amounted to 0.00362 ± 0.00034; in assay [4] (setting [6]), 0.00219 ± 3.5e-05.

B2: H3 11-23 T G G Kac A P R Kme2 Q L A T K (peptide)
chain: TGGKAPRKQLATK
As to B2, the “peptide microarray binding signal” value in assay [1] (peptide modifications: H3K14ac H3K18me2, binder concentration: 50 nM) was determined as 0.00727 ± 0.00061; in assay [1] (peptide modifications: H3K14ac H3K18me2, binder concentration: 500 nM), 0.0126 ± 0.00024; in assay [2] (peptide modifications: H3K14ac H3K18me2, binder concentration: 10 nM) it was 0.0171 ± 0.0046; in assay [2] (peptide modifications: H3K14ac H3K18me2, binder concentration: 100 nM), 0.031 ± 0.014; in assay [3] (setting [7]), 0.0176 ± 0.0051; in assay [3] (setting [8]), 0.0145 ± 0.0016. Also, the “peptide microarray binding signal” value came out at 0.00399 ± 0.00012 in assay [4] (setting [7]) and 0.00346 ± 0.0001 in assay [4] (setting [8]).

B3: H3 11-23 T G G Kac A P R Kme Q L A T K (peptide)
chain: TGGKAPRKQLATK
As to B3, the “peptide microarray binding signal” value in assay [1] (peptide modifications: H3K14ac H3K18me1, binder concentration: 50 nM) was 0.00759 ± 8.2e-05; in assay [1] (peptide modifications: H3K14ac H3K18me1, binder concentration: 500 nM), 0.012 ± 0.00073; in assay [2] (peptide modifications: H3K14ac H3K18me1, binder concentration: 10 nM) it was 0.0187 ± 0.0021; in assay [2] (peptide modifications: H3K14ac H3K18me1, binder concentration: 100 nM), 0.0405 ± 0.011; in assay [3] (setting [9]) it was 0.0114 ± 0.0027; in assay [3] (setting [10]) it was 0.00725 ± 0.00036. For the same molecule, the “peptide microarray binding signal” value in assay [4] (setting [9]) came to 0.00275 ± 0.00016; in assay [4] (setting [10]), 0.00219 ± 0.0001.

B4: H3 11-23 T G G Kme A P R K Q L A T K (peptide)
chain: TGGKAPRKQLATK
Consider B4, for which the “peptide microarray binding signal” value in assay [1] (peptide modifications: H3K14me1, binder concentration: 50 nM) was determined as 0.00646 ± 0.00024; in assay [1] (peptide modifications: H3K14me1, binder concentration: 500 nM), 0.0181 ± 0.002; in assay [2] (peptide modifications: H3K14me1, binder concentration: 10 nM), 0.00567 ± 0.00017; in assay [2] (peptide modifications: H3K14me1, binder concentration: 100 nM), 0.0256 ± 0.0033; in assay [3] (setting [11]) it was 0.0023 ± 0.00025; in assay [3] (setting [12]), 0.00108. Moreover, the “peptide microarray binding signal” value came to 0.004 ± 0.00032 in assay [4] (setting [11]) and 0.00346 ± 0.00012 in assay [4] (setting [12]).

B5: H3 11-23 T G G Kac A P Rcit K Q L A T K (peptide)
chain: TGGKAPRKQLATK
Take B5: the “peptide microarray binding signal” value in assay [1] (peptide modifications: H3K14ac H3R17cit, binder concentration: 50 nM) turned out to be 0.00671 ± 0.00027; in assay [1] (peptide modifications: H3K14ac H3R17cit, binder concentration: 500 nM), 0.013 ± 0.00041; in assay [2] (peptide modifications: H3K14ac H3R17cit, binder concentration: 10 nM), 0.018 ± 0.0015; in assay [2] (peptide modifications: H3K14ac H3R17cit, binder concentration: 100 nM), 0.0345 ± 0.0076; in assay [3] (setting [13]) it was 0.00517 ± 0.00085; in assay [3] (setting [14]), 0.00297 ± 0.00013. Further, the “peptide microarray binding signal” value amounted to 0.00171 ± 5.6e-05 in assay [4] (setting [13]) and 0.00127 ± 1.3e-05 in assay [4] (setting [14]).

B6: H3 11-23 T G G Kac A P Rme K Q L A T K (peptide)
chain: TGGKAPRKQLATK
On to B6, for which the “peptide microarray binding signal” value came to 0.0113 ± 0.0011 in assay [1] (peptide modifications: H3K14ac H3R17me1, binder concentration: 50 nM); 0.0152 ± 0.00047 in assay [1] (peptide modifications: H3K14ac H3R17me1, binder concentration: 500 nM); 0.0182 ± 0.0058 in assay [2] (peptide modifications: H3K14ac H3R17me1, binder concentration: 10 nM); 0.0339 ± 0.014 in assay [2] (peptide modifications: H3K14ac H3R17me1, binder concentration: 100 nM); 0.00517 ± 0.00077 in assay [3] (setting [15]); 0.00719 ± 0.0015 in assay [3] (setting [16]). In addition, the “peptide microarray binding signal” value in assay [4] (setting [15]) came to 0.00569 ± 0.00047; in assay [4] (setting [16]), 0.00404 ± 0.00028.

B7: H3 11-23 T G G Kac A P R K Q L A T K (peptide)
chain: TGGKAPRKQLATK
In the case of B7, the “peptide microarray binding signal” value in assay [1] (peptide modifications: H3K14ac, binder concentration: 50 nM) is 0.0069 ± 0.00019; in assay [1] (peptide modifications: H3K14ac, binder concentration: 500 nM), 0.032 ± 0.0024; in assay [2] (peptide modifications: H3K14ac, binder concentration: 10 nM), 0.0291 ± 0.0036; in assay [2] (peptide modifications: H3K14ac, binder concentration: 100 nM), 0.0427 ± 0.0088; in assay [3] (setting [17]), 0.00429 ± 0.00017; in assay [3] (setting [18]), 0.00314 ± 0.00047. Also, the “peptide microarray binding signal” value in assay [4] (setting [17]) came out at 0.00606 ± 0.00038; in assay [4] (setting [18]), 0.00392 ± 0.00032.

B8: H3 11-23 T G G Kac A P R Kme3 Q L A T K (peptide)
chain: TGGKAPRKQLATK
Regarding B8, the “peptide microarray binding signal” value in assay [1] (peptide modifications: H3K14ac H3K18me3, binder concentration: 50 nM) was found to be 0.00953 ± 0.0014; in assay [1] (peptide modifications: H3K14ac H3K18me3, binder concentration: 500 nM), 0.00948 ± 0.00024; in assay [2] (peptide modifications: H3K14ac H3K18me3, binder concentration: 10 nM) it was 0.00841 ± 0.00063; in assay [2] (peptide modifications: H3K14ac H3K18me3, binder concentration: 100 nM), 0.0201 ± 0.0018; in assay [3] (setting [19]), 0.931 ± 0.11; in assay [3] (setting [20]), 0.499 ± 0.075. Also, the “peptide microarray binding signal” value in assay [4] (setting [19]) stood at 0.0555 ± 0.018; in assay [4] (setting [20]) it was 0.016 ± 0.00022.

B9: H3 11-23 T G G Kme A P Rme2a K Q L A T K (peptide)
chain: TGGKAPRKQLATK
Turning to B9, the “peptide microarray binding signal” value in assay [1] (peptide modifications: H3K14me1 H3R17me2a, binder concentration: 50 nM) came out at 0.00643 ± 0.00034; in assay [1] (peptide modifications: H3K14me1 H3R17me2a, binder concentration: 500 nM), 0.0164 ± 0.0061; in assay [2] (peptide modifications: H3K14me1 H3R17me2a, binder concentration: 10 nM), 0.00633 ± 0.00014; in assay [2] (peptide modifications: H3K14me1 H3R17me2a, binder concentration: 100 nM), 0.0122 ± 0.0012; in assay [3] (setting [21]), 0.00328 ± 0.0014; in assay [3] (setting [22]), 0.00896 ± 0.0044. In addition, the “peptide microarray binding signal” value stood at 0.00393 ± 0.00055 in assay [4] (setting [21]) and 0.00398 ± 0.00069 in assay [4] (setting [22]).

B10: H3 11-23 T G G Kme A P R Kme2 Q L A T K (peptide)
chain: TGGKAPRKQLATK
On to B10, for which the “peptide microarray binding signal” value amounted to 0.009 ± 0.00035 in assay [1] (peptide modifications: H3K14me1 H3K18me2, binder concentration: 50 nM); 0.018 ± 0.00081 in assay [1] (peptide modifications: H3K14me1 H3K18me2, binder concentration: 500 nM); 0.00913 ± 0.00044 in assay [2] (peptide modifications: H3K14me1 H3K18me2, binder concentration: 10 nM); 0.0241 ± 0.008 in assay [2] (peptide modifications: H3K14me1 H3K18me2, binder concentration: 100 nM); 0.0068 ± 0.0002 in assay [3] (setting [23]); 0.00588 ± 0.00018 in assay [3] (setting [24]). Moreover, the “peptide microarray binding signal” value is 0.00371 ± 0.00042 in assay [4] (setting [23]) and 0.00271 ± 4.1e-05 in assay [4] (setting [24]).
